Laboratory results as given in the supplement of paper PMC4466140.

Key:
Assay in all cases: SPOT peptide array binding signal intensity (averaged, normalized) (arbitrary units (background-subtracted, floor 0; scale differs between SH3 domains)); higher = stronger binding of the SH3 domain to the peptide
AgAbp1 = biological target: AgAbp1
Outline: (§1)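 SH3 domains from four yeast species were expressed as GST fusions in E. coli BL21(DE3) and purified on glutathione Sepharose. Each was incubated at 10 μg/ml overnight at 4°C in TBS-based blocking buffer on cellulose membranes bearing synthetic 15-mer peptides, in which serines replaced cysteines. Bound protein was detected with anti-GST antibody, an HRP anti-mouse secondary and luminol, then imaged and quantified with Genespotter. The binding signal is the normalized, background-subtracted spot intensity averaged over replicates, in arbitrary units that are not the same from one domain to another.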

AgBbc1 = biological target: AgBbc1
Outline: as §1

AgBem1-D1 = biological target: AgBem1-D1
Outline: as §1

AgBzz1-D1 = biological target: AgBzz1-D1
Outline: as §1

AgBzz1-D2 = biological target: AgBzz1-D2
Outline: as §1

AgCyk3 = biological target: AgCyk3
Outline: as §1

AgFus1 = biological target: AgFus1
Outline: as §1

AgHof1 = biological target: AgHof1
Outline: as §1

AgHse1 = biological target: AgHse1
Outline: as §1

AgLsb1 = biological target: AgLsb1
Outline: as §1

AgLsb4 = biological target: AgLsb4
Outline: as §1

AgMyo5 = biological target: AgMyo5
Outline: as §1

AgNbp2 = biological target: AgNbp2
Outline: as §1

AgRvs167 = biological target: AgRvs167
Outline: as §1

AgSho1 = biological target: AgSho1
Outline: as §1

AgSla1-D1-D2 = biological target: AgSla1-D1-D2
Outline: as §1

AgSla1-D3 = biological target: AgSla1-D3
Outline: as §1

CaAbp1-D1 = biological target: CaAbp1-D1
Outline: as §1

CaAbp1-D2 = biological target: CaAbp1-D2
Outline: as §1

CaBbc1 = biological target: CaBbc1
Outline: as §1

CaBem1-D1 = biological target: CaBem1-D1
Outline: as §1

CaBzz1-D1 = biological target: CaBzz1-D1
Outline: as §1

CaBzz1-D2 = biological target: CaBzz1-D2
Outline: as §1

CaCyk3 = biological target: CaCyk3
Outline: as §1

CaFus1 = biological target: CaFus1
Outline: as §1

CaHof1 = biological target: CaHof1
Outline: as §1

CaHse1 = biological target: CaHse1
Outline: as §1

CaLsb1 = biological target: CaLsb1
Outline: as §1

CaLsb4 = biological target: CaLsb4
Outline: as §1

CaMyo5 = biological target: CaMyo5
Outline: as §1

VPPPMQPPPIESSNL
SPOT peptide array binding signal intensity (AgAbp1): ≤ 0 | SPOT peptide array binding signal intensity (AgBbc1): 2.5 | SPOT peptide array binding signal intensity (AgBem1-D1): 238 | SPOT peptide array binding signal intensity (AgBzz1-D1): ≤ 0 | SPOT peptide array binding signal intensity (AgBzz1-D2): ≤ 0 | SPOT peptide array binding signal intensity (AgCyk3): 0.5 | SPOT peptide array binding signal intensity (AgFus1): 159 | SPOT peptide array binding signal intensity (AgHof1): 0.25 | SPOT peptide array binding signal intensity (AgHse1): 90 | SPOT peptide array binding signal intensity (AgLsb1): ≤ 0 | SPOT peptide array binding signal intensity (AgLsb4): ≤ 0 | SPOT peptide array binding signal intensity (AgMyo5): 102 | SPOT peptide array binding signal intensity (AgNbp2): 98 | SPOT peptide array binding signal intensity (AgRvs167): ≤ 0 | SPOT peptide array binding signal intensity (AgSho1): 67 | SPOT peptide array binding signal intensity (AgSla1-D1-D2): ≤ 0 | SPOT peptide array binding signal intensity (AgSla1-D3): 0.75 | SPOT peptide array binding signal intensity (CaAbp1-D1): ≤ 0 | SPOT peptide array binding signal intensity (CaAbp1-D2): 8 | SPOT peptide array binding signal intensity (CaBbc1): 10.5 | SPOT peptide array binding signal intensity (CaBem1-D1): 26 | SPOT peptide array binding signal intensity (CaBzz1-D1): 35 | SPOT peptide array binding signal intensity (CaBzz1-D2): 8.25 | SPOT peptide array binding signal intensity (CaCyk3): 8 | SPOT peptide array binding signal intensity (CaFus1): 740 | SPOT peptide array binding signal intensity (CaHof1): ≤ 0 | SPOT peptide array binding signal intensity (CaHse1): 68 | SPOT peptide array binding signal intensity (CaLsb1): 0.5 | SPOT peptide array binding signal intensity (CaLsb4): 388 | SPOT peptide array binding signal intensity (CaMyo5): 142
